Results filed as inconclusive are left out. Calls of active or inactive are those of the source. Calls come from the whole dose curve; as a rule, active = well fitted curve in the direction sought with a large enough effect; inconclusive = small, poorly fitted or top-dose-only effect, or another doubt; inactive = no such curve, though single readings can be large or run the other way.
molecular target: Pyruvate kinase PKM (Homo sapiens) (UniProt P14618); assay: Secondary LDH Assay for Activators of Human Pyruvate Kinase M1 Isoform: for Probe SAR; conditions: purified hPK-M1, LDH-coupled NADH fluorescence kinetic; series mostly up to 58.2 µM; activity change, negative = inhibition: at the top concentration; note: % of control where 0% means no effect
Method in brief: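 Kinetic LDH-coupled read: initial rates from NADH fluorescence loss over 3-6 min, normalized to uninhibited controls. Final conditions 10 nM hPK-M1, 1 uM LDH, PEP 0.1 mM, ADP 4.0 mM, NADH 0.2 mM in Tris-Cl pH 8.0 with KCl and MgCl2.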

Pyruvate kinase PKM (Homo sapiens), sequence (P14618 whole entry, looked up, canonical isoform): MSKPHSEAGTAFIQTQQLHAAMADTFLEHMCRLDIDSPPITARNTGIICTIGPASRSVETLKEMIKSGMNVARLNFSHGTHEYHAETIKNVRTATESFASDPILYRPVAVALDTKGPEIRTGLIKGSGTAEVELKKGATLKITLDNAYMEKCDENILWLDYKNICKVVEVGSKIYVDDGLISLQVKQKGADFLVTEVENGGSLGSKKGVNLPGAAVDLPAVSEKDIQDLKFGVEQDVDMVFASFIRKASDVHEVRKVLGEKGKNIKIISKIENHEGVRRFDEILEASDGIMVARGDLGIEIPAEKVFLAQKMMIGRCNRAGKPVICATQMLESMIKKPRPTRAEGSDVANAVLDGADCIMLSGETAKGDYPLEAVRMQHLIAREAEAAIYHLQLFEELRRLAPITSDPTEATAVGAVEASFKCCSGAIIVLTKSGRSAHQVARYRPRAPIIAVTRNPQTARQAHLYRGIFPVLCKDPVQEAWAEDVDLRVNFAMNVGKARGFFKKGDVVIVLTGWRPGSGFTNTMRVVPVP

SMILES | activity change, negative = inhibition
Cc1ccc(Cl)cc1NS(=O)(=O)c1cc2c(cc1Cl)CCC(=O)N2 | 4.27% (inactive)
CC(=O)N1CCCc2cc(S(=O)(=O)Nc3ccc(C)c(C)c3)ccc21 | 3.31% (inactive)
O=C1c2ccccc2C(=O)N1c1noc2ccccc12 | -6.06% (inactive)
Fc1ccccc1-c1ccc(-c2nc3ccc(Cl)cn3c2Nc2ccc(Cl)cc2)o1 | 13.2% (inactive)
O=C1c2ccccc2C(=O)N1c1ccccc1O | 2.14% (inactive)
O=C1CCc2cc(S(=O)(=O)Nc3ccc(F)cc3)ccc2N1 | -3.57% (inactive)
Cc1ccc(NS(=O)(=O)c2cccc(Cl)c2)cc1C | 4.63% (inactive)
Cc1ccc(NS(=O)(=O)c2cc3c(cc2-c2ccccc2)NC(=O)CO3)cc1C | -1.77% (inactive)
CCCCN1C(=O)c2ccccc2C1=O | -2.66% (inactive)
COc1cccc(Cn2ncc3c4sc(S(C)=O)cc4n(C)c3c2=O)c1 (stereo not given) | -3.35% (inactive)
O=C1CCc2cc(S(=O)(=O)Nc3cccc(B(O)O)c3)ccc2N1 | -1.4% (inactive)
Cc1ccc(NS(=O)(=O)c2cc3c(cc2C)NC(=O)CO3)cc1C | 16.5% (inactive)
CSc1cc2c(s1)c1cnn(Cc3cccc(O)c3)c(=O)c1n2C | 7.87% (inactive)
Cc1ccc(N[S+](=O)([O-])c2cc3c(cc2CCc2ccccc2)NC(=O)CO3)cc1C | 3.8% (inactive)
O=C1CCc2cc(S(=O)(=O)Nc3cccc(C(F)(F)F)c3)ccc2N1 | 19.6% (inactive)
COc1cccc(OC2=NS(=O)(=O)c3ccccc32)c1 | 7.2% (inactive)
O=C1NS(=O)(=O)c2ccccc21 | -0.749% (inactive)
CCNc1cccc(S(=O)(=O)N2CCCN(S(=O)(=O)c3ccc4c(c3)OCCO4)CC2)c1 | 7.36% (inactive)
Cc1ccc(NS(=O)(=O)c2ccc3c(c2)n(C)c(=O)n3C)cc1C | -3.97% (inactive)
O=C1c2ccccc2C(=O)N1c1cccc(Cl)c1 | -4.02% (inactive)
O=C1CCc2cc(S(=O)(=O)Nc3ccccc3-c3ccccc3)ccc2N1 | 6.2% (inactive)
O=C1CCc2cc([S+](=O)([O-])Nc3ccc(N[S+](=O)([O-])c4ccc5c(c4)CCC(=O)N5)cc3)ccc2N1 | -2.5% (inactive)
O=C1CCc2cc(S(=O)(=O)Nc3cccc(Br)c3)ccc2N1 | -0.337% (inactive)
Cc1ccc(NS(=O)(=O)c2cc3c(cc2-c2ccco2)NC(=O)CO3)cc1C | 18.3% (inactive)
Cc1ccc(NS(=O)(=O)c2cc3c(cc2F)NC(=O)CC3)cc1C | 17.7% (inactive)
O=C1CCc2cc(S(=O)(=O)Nc3ccc(Cl)c(Cl)c3)c(F)cc2N1 | 3.26% (inactive)
O=C1CCc2cc(S(=O)(=O)Nc3ccc4c(c3)CCC4)ccc2N1 | -4.44% (inactive)
Cc1ccc(NS(=O)(=O)c2ccc(N3CCCC3=O)cc2)cc1C | 3.2% (inactive)
O=C1CCc2cc(S(=O)(=O)Nc3cc(F)cc(Cl)c3)c(F)cc2N1 | 2.41% (inactive)
Cc1ccc(NS(=O)(=O)c2ccc3c(c2)CC(=O)N3)cc1C | 2.06% (inactive)
